Source: PubChem BioAssay
Compounds with a hit are over-represented: about 28% of the library has one in this group of screens.
CYP2C9 activ – increases human cytochrome P450 2C9 activity; P11712; recombinant CYP2C9, luciferin-H conversion, luminescence; stronger effect = higher value; factor 1 = untreated enzyme, 0 = blocked; activation factor at 5 µM; 96,000 tested, 1.4% active;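 active = activation factor of 2 or more for CYP2C9 at a 5 µM dose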;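 also: 0 = sulfaphenazole-blocked wells and 1 = vehicle-only wells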
CYP2C19 inh – inhibitors of human CYP2C19; P33261; CYP2C19 Supersomes, luciferin-H EGE luminescence, 30 min; inhibition, % at 5 µM; 96,000 tested, 21% active;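 active = CYP2C19 inhibition above a set limit at 5 µM in the primary screen, cut at about 50% in these data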;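 also: plate controls were negative control wells for no effect and 2.5 mM tranylcypromine positive control for full effect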
Target sequence (P33261 whole entry, looked up): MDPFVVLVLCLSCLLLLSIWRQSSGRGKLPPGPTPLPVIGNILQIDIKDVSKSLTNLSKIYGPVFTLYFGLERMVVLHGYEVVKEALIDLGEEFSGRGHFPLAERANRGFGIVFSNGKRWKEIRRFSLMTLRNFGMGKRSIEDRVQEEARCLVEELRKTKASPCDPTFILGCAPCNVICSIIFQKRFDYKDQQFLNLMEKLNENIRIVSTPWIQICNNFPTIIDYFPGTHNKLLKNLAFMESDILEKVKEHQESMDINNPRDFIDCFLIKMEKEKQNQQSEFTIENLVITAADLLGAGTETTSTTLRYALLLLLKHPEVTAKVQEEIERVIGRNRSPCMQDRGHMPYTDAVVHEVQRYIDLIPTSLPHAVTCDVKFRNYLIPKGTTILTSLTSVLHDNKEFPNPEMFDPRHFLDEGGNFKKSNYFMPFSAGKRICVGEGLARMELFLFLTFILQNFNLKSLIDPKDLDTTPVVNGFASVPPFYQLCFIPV
CYP2C19 act – cytochrome P450 2C19 (human) activation; P33261; recombinant CYP2C19, luciferin-H EGE luminescence; stronger effect = higher value; 0 = fully inhibited enzyme, 1 = untreated enzyme; activation factor at 5 µM; 96,000 tested, under 10 active; AID 1025;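 active = activation factor of at least 2 at 5 µM in the primary screen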;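 also: 0 = wells with 2.5 mM tranylcypromine and 1 = vehicle-only wells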
CYP2C9 inhib – blocks human cytochrome P450 2C9 | P11712 | CYP2C9 Supersomes, luciferin-H conversion, luminescence | inhibition, % at 5 µM | 96,000 tested, 20% active | AID 777;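 active = blocking of liver enzyme CYP2C9 beyond about 50% at 5 µM, limit read from the data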
Pyk2 oligo antag – antagonists of human Pyk2 oligomerization; Q14289; Q293 cells, Pyk2 FERM NanoBiT luminescence; stronger effect = lower value; z-score (the deposit names both 25 µM and 10 µM); 99,000 tested, 0.83% active; AID 1347419;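 active = Z-score of -3 or lower, scaled per plate to the spread of control and sample wells; inactive = z-score above -3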;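 also: negative z-score means lost luminescence so less FERM oligomerization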
An asterisk follows results filed as active.

Screening Cc1nn(Cc2cccc(F)c2)c(C)c1NC(=O)c1c([N+](=O)[O-])c(C)nn1C returned CYP2C9 activ 0.4, CYP2C19 inh 76*, CYP2C19 act 0.2, CYP2C9 inhib 62* and Pyk2 oligo antag 0.19.
Screening CCOc1cc(C(=O)O)cc(Cl)c1OC returned Pyk2 oligo antag -0.37.
For CN(Cc1ccccc1)c1ccc(S(=O)(=O)N2CCOCC2)cn1 the results were CYP2C9 activ 1.4, CYP2C19 inh 30, CYP2C19 act 0.7, CYP2C9 inhib -37 and Pyk2 oligo antag -0.17.
O=C(Nc1ccccc1)c1cc(Cl)nc2ccccc12 was read as Pyk2 oligo antag 0.89.
For Cc1cc2ncc(-c3ccc(Cl)cc3)c(N)n2n1 the results were CYP2C9 activ 0.2, CYP2C19 inh 35, CYP2C19 act 0.7 and CYP2C9 inhib 77*.
For O=[N+]([O-])/C=C/c1cn(Cc2ccc(F)cc2)c2ccccc12 the results were CYP2C9 activ 0.9, CYP2C19 inh 46, CYP2C19 act 0.5, CYP2C9 inhib 13 and Pyk2 oligo antag -2.1.
For Cc1ccc2cc(C)c3nnc(SCC(=O)Nc4nc5c(s4)CCCC5)n3c2c1 the results were CYP2C9 activ 0.4, CYP2C19 inh 57*, CYP2C19 act 0.4 and CYP2C9 inhib 61*.
For O=C(ONC1=NCCCCC1)c1ccc(Cl)cc1 the results were CYP2C9 activ 1.1, CYP2C19 inh 8, CYP2C19 act 0.9, CYP2C9 inhib -10 and Pyk2 oligo antag -0.11.
Screening CCOc1ccc(CCNC(=O)C2CCN(c3nn4c(=O)cc(C)nc4s3)CC2)cc1 returned CYP2C9 activ 0.4, CYP2C19 inh 23, CYP2C19 act 0.8, CYP2C9 inhib 65* and Pyk2 oligo antag 0.09.
CCn1c(COc2ccc(Cl)cc2)nnc1SCC(=O)Nc1ccc2c(c1)OCCO2 was read as CYP2C9 activ 1, CYP2C19 inh -8, CYP2C19 act 1.1, CYP2C9 inhib -1 and Pyk2 oligo antag 0.26.
Screening COc1ccc(C2CC(c3ccccc3)=NN2c2ccc(/C=N/NC(=O)c3ccncc3)cc2)cc1 (stereo not drawn) returned CYP2C9 activ 0.4, CYP2C19 inh 17, CYP2C19 act 0.8, CYP2C9 inhib 56* and Pyk2 oligo antag -0.38.
O=C(Nc1ccccc1)N(Cc1ccccc1)C1=NCCS1 was read as CYP2C9 activ 0.4, CYP2C19 inh 12, CYP2C19 act 0.9, CYP2C9 inhib 56* and Pyk2 oligo antag 0.65.
`C=CCc1c(C)nc(SCC(=C)C)[nH]c1=O` gave CYP2C9 activ 0.8, CYP2C19 inh 55*, CYP2C19 act 0.5, CYP2C9 inhib 17 and Pyk2 oligo antag 1.7.
Screening CC(=O)NC1C(=O)Nc2c1cccc2C(F)(F)F (stereo not drawn) returned CYP2C9 activ 1.1, CYP2C19 inh 3, CYP2C19 act 1, CYP2C9 inhib -12 and Pyk2 oligo antag 1.1.
`Cc1cc(N2CCOCC2)nc(SCc2ccc(Cl)cc2Cl)n1` gave CYP2C9 activ 0.4, CYP2C19 inh 48, CYP2C19 act 0.5, CYP2C9 inhib 64* and Pyk2 oligo antag -1.1.
`CCOc1cc(C(=O)OCC(=O)NCc2ccco2)cc(OCC)c1OCC` gave CYP2C9 activ 0.4, CYP2C19 inh 58*, CYP2C19 act 0.4, CYP2C9 inhib 57* and Pyk2 oligo antag 1.4.
CCOC(=O)CCn1nc(-c2ccccc2)cc1N was read as CYP2C9 activ 0.9, CYP2C19 inh 66*, CYP2C19 act 0.3, CYP2C9 inhib 10 and Pyk2 oligo antag 0.11.
For Cc1noc(C)c1CSc1nc2ccccc2s1 the results were CYP2C9 activ 0.6, CYP2C19 inh 94*, CYP2C19 act 0.1, CYP2C9 inhib 39 and Pyk2 oligo antag 1.2.
`COc1ccc(C(=O)N2CCCCC2)cc1S(=O)(=O)Nc1ccccc1` gave CYP2C9 activ 0.7, CYP2C19 inh 19, CYP2C19 act 0.8, CYP2C9 inhib 33 and Pyk2 oligo antag 0.89.
CCOC(=O)Cn1nnnc1C(CC)N(Cc1cccs1)Cc1cc2cc(C)ccc2[nH]c1=O (stereo not drawn) was read as CYP2C9 activ 0.2, CYP2C19 inh 95*, CYP2C19 act 0.1, CYP2C9 inhib 85* and Pyk2 oligo antag 0.41.
`Cc1ccc2c(C)nc(NC3=NCN(CCc4ccccc4)CN3)nc2c1` gave CYP2C9 activ 1, CYP2C19 inh 6, CYP2C19 act 0.9 and CYP2C9 inhib -4.
Screening CC1(C)C(=O)OC(c2ccco2)C(C)(C)C1=O (stereo not drawn) returned CYP2C9 activ 1, CYP2C19 inh 34, CYP2C19 act 0.7, CYP2C9 inhib -2 and Pyk2 oligo antag 0.24.
Screening O=C(NC1CCCC1)c1ncn[nH]1 returned Pyk2 oligo antag -0.38.
`CCC(C(=O)N1CCN(c2cccc(Cl)c2)CC1)c1ccccc1` (stereo not drawn) gave CYP2C9 activ 0, CYP2C19 inh 95*, CYP2C19 act 0, CYP2C9 inhib 100* and Pyk2 oligo antag -0.36.
For O=C(CCn1cccc1)Nc1ccccc1F the results were CYP2C9 activ 0.9, CYP2C19 inh 22, CYP2C19 act 0.8, CYP2C9 inhib 7 and Pyk2 oligo antag 0.48.
Cc1ccc(S(=O)(=O)NCCC(=O)N2CCN(Cc3ccccc3)CC2)cc1 was read as CYP2C9 activ 0.9, CYP2C19 inh 52*, CYP2C19 act 0.5, CYP2C9 inhib 5 and Pyk2 oligo antag 1.4.
For Cc1ccc(Cl)cc1N1CCN(C(=O)C2CCN(S(=O)(=O)c3cnc[nH]3)CC2)CC1 the results were CYP2C9 activ 0.7, CYP2C19 inh 23, CYP2C19 act 0.8, CYP2C9 inhib 29 and Pyk2 oligo antag -0.41.
`O=C(CSc1nc2ccccc2o1)NCc1ccco1` gave CYP2C9 activ 1, CYP2C19 inh 72*, CYP2C19 act 0.3, CYP2C9 inhib 0 and Pyk2 oligo antag 0.34.
`CC(C)OC(=O)CCc1nc2ccccc2[nH]c1=O` gave CYP2C9 activ 0.6, CYP2C19 inh 76*, CYP2C19 act 0.2, CYP2C9 inhib 44 and Pyk2 oligo antag -0.63.
CC(=O)[C@H]1[C@@H]2C(=O)N(c3cccc(Cl)c3)C(=O)[C@@H]2[C@H]2c3ccccc3C=CN21 was read as CYP2C9 activ 0.9, CYP2C19 inh 27, CYP2C19 act 0.7, CYP2C9 inhib 10 and Pyk2 oligo antag -0.56.
For COc1ccc(S(=O)(=O)N2CCCC2C(=O)NCc2cccs2)cc1 (stereo not drawn) the results were CYP2C9 activ 3.1*, CYP2C19 inh 68*, CYP2C19 act 0.3, CYP2C9 inhib -210 and Pyk2 oligo antag 0.15.
N#CC1=C(N)C(C#N)(C#N)[C@H](c2ccncc2)[C@H]2CC3(CC=C12)OCCO3 was read as CYP2C9 activ 0.3, CYP2C19 inh 51*, CYP2C19 act 0.5, CYP2C9 inhib 71* and Pyk2 oligo antag 0.38.
